# Laboratory results as given in PMC5540273 (PLoS ONE, 2017).
# Like-named read-outs stand apart in the source and are kept apart here.
# Legend:
# TAOK2 = settings: concentration: 1 μM, replicates: in singlicate; n = 1
# TAOK3 = settings: concentration: 1 μM, replicates: in singlicate; n = 1
# TBK1 = settings: concentration: 1 μM, replicates: in singlicate; n = 1
# TEC = settings: concentration: 1 μM, replicates: in singlicate; n = 1
# TESK1 = settings: concentration: 1 μM, replicates: in singlicate; n = 1
# TGFBR1 = settings: n = 1
# TGFBR2 = settings: concentration: 1 μM, replicates: in singlicate; n = 1
# TIE1 = settings: concentration: 1 μM, replicates: in singlicate; n = 1
# TIE2 = tested on: T1, TIE2; settings: concentration: 1 μM, replicates: in singlicate; n = 1
# T1 construct: gene TEK
# TLK1 = settings: concentration: 1 μM, replicates: in singlicate; n = 1
# [1] = concentration: 1 μM, replicates: in singlicate
# 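Also: KINOMEscan kinase panel screen.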
Compound,%Inh (TAOK2) [%],%Inh (TAOK3) [%],%Inh (TBK1) [%],%Inh (TEC) [%],%Inh (TESK1) [%],%Inh (TGFBR1; [1]) [%],%Inh (TGFBR2) [%],%Inh (TIE1) [%],%Inh (TIE2) [%],%Inh (TLK1) [%],%Inh (TGFBR1; 1 µM) [%]
O=C1Cc2cc(Nc3nc(NCc4cccc(S(=O)(=O)C(F)(F)F)c4)ncc3C(F)(F)F)ccc2N1,0,0,0,0,0,0,2,0,0,0,–
COc1cc(Nc2nccc(N3CCC(NC(=O)c4cccc(NC(C)=O)c4)C3)n2)cc(OC)c1OC (stereo not drawn) [GSK1379754],0,0,17,0,15,0,0,61,0,0,–
CC(C)Oc1ccc2c(-c3ccnc(Nc4ccc(N5CCN(C)CC5)cc4)n3)cnn2n1 [GW696155],79,70,97.9,0,12,29,35,80,0,95.3,–
O=C(c1ccc(-c2cc(-c3c[nH]nc3-c3ccccn3)ccn2)cc1)N1CCOCC1 [GW812171],33,2,31,16,11,–,11,0,1,0,90.7
COc1ccc(Nc2nccc(N3CCC(NC(=O)Nc4cc(C)ccc4C)C3)n2)cc1 (stereo not drawn) [GSK1379741],0,0,0,20,14,0,0,0,0,0,–
COc1cc2c(cc1OCCN1CCN(C)CC1)ncc1c3ccc(C#N)cc3[nH]c21,13,0,83,0,0,0,0,0,6,37,–
COc1ccc(COc2cc(-n3cnc4ccccc43)sc2C(N)=O)cc1 [GSK1024304],0,0,0,12,20,0,0,11,0,0,–
COCCNC(=O)c1ccc(-c2cc(C(=O)NC3CC3)cc(F)c2C)cc1 [GW868318],16,32,34,11,26,0,6,17,17,14,–
N#Cc1ccc(-c2cc(-c3c[nH]nc3-c3ccccn3)ccn2)cc1 [GW693028],0,0,6,44,23,–,83,0,0,0,87
O=c1cc(N2CCOCC2)nc2n(Cc3cccc4ccccc34)ccn12 [GSK2333389],0,0,0,0,0,17,1,11,0,0,–
Nc1nc(-c2ccc3c(N)n[nH]c3c2)cc(N2CCCC2)n1 [GSK2227430],0,0,18,0,2,0,0,0,0,3,–
CCCCCc1nc2c(N)ncnc2n1CCCCC [SKF-97255],18,0,42,6,14,3,11,0,19,0,–
CN1c2ccc(NCc3ccc(F)cc3)cc2-c2c(cnn2C)S1(=O)=O,26,0,0,0,14,2,16,8,0,13,–
c1ccc(-c2cc(-c3c[nH]nc3-c3ccccn3)ccn2)cc1 [GW576604],0,0,5,0,9,–,62,0,0,1,75
CCc1nc(-c2cccc(C)c2)c(-c2ccnc(NCc3ccccc3)c2)s1,0,0,13,9,0,2,0,13,0,22,–
